Assay results taken from the supplement of paper PMC3545927.
This is one part of the list. The true hit rate is not given.

B1: HC1678 (peptide)
chain: CATEECSQHLAGNASASA
B2: HC97 (peptide)
chain: CAVVCYSMSYAGNASASA
B3: HC128 (peptide)
chain: CAEVVMSTWVAGNASASA
B4: FS-772 (peptide)
chain: CAFRIRTIRSAGNASASA
B5: FS-1090 (peptide)
chain: CASRYRFVRSAGNASASA
B6: FS-920 (peptide)
chain: CATPEDFVRSAGNASASA
B7: FS-1089 (peptide)
chain: CASRYRFIRSAGNASASA
B8: HC1987 (peptide)
chain: CAFVCCSMSYAGNASASA
B9: HC2245 (peptide)
chain: CAEVVTSTWLAGNASASA
B10: HC1014 (peptide)
chain: CAEMEECSQHAGNASASA
B11: FS-2744 (peptide)
chain: CARPRRMTPFAGNASASA
B12: FS-2742 (peptide)
chain: CARPRREAPFAGNASASA
B13: HC1228 (peptide)
chain: CAPPCKPLLRAGNASASA
B14: HC2197 (peptide)
chain: CAEVSTSTWVAGNASASA
B15: HC1868 (peptide)
chain: CATTWCSGSWAGNASASA
B16: HC2056 (peptide)
chain: CAVVCCSGSYAGNASASA
B17: FS-134 (peptide)
chain: CALNGRCRRTAGNASASA
B18: FS-894 (peptide)
chain: CAVTSRSFRTAGNASASA
B19: FS-935 (peptide)
chain: CAKKGRNRRTAGNASASA
B20: FS-353 (peptide)
chain: CALNGREHRSAGNASASA
B21: FS-41 (peptide)
chain: CAKKGRGKRTAGNASASA
B22: FS-1241 (peptide)
chain: CAPKGRGKRRAGNASASA
B23: HC479 (peptide)
chain: CAEHRLEAACAGNASASA
B24: HC1759 (peptide)
chain: CAMEECSQPLAGNASASA
B25: HC2129 (peptide)
chain: CAEYVVCCSMAGNASASA
B26: HC2527 (peptide)
chain: CASTPCSFHLAGNASASA
B27: HC996 (peptide)
chain: CAAAYCLSTGAGNASASA
B28: HC1192 (peptide)
chain: CANAYTTGPCAGNASASA
B29: HC1757 (peptide)
chain: CAMEECSQSLAGNASASA
B30: FS-830 (peptide)
chain: CAMRSRNGRWAGNASASA
B31: FS-133 (peptide)
chain: CAHRCRHKRWAGNASASA
B32: FS-3242 (peptide)
chain: CARAQRFWSWAGNASASA
B33: FS-1421 (peptide)
chain: CATAKREKRWAGNASASA
B34: HC2222 (peptide)
chain: CAEVVTSQWVAGNASASA
B35: HC62 (peptide)
chain: CATTPCGGSWAGNASASA
B36: HC1818 (peptide)
chain: CADTMEECSQAGNASASA
B37: FS-889 (peptide)
chain: CAVKGRGRRDAGNASASA
B38: FS-940 (peptide)
chain: CALNERIRRDAGNASASA
B39: FS-457 (peptide)
chain: CALPGRDGRDAGNASASA
B40: FS-1428 (peptide)
chain: CAVHVRIRRDAGNASASA
B41: FS-2624 (peptide)
chain: CAVWKRRAEDAGNASASA
B42: HC448 (peptide)
chain: CAGNNTLHCPAGNASASA
B43: HC807 (peptide)
chain: CAYSTYGKFLAGNASASA

Target: furin, P09958
Sequence (P09958 whole entry): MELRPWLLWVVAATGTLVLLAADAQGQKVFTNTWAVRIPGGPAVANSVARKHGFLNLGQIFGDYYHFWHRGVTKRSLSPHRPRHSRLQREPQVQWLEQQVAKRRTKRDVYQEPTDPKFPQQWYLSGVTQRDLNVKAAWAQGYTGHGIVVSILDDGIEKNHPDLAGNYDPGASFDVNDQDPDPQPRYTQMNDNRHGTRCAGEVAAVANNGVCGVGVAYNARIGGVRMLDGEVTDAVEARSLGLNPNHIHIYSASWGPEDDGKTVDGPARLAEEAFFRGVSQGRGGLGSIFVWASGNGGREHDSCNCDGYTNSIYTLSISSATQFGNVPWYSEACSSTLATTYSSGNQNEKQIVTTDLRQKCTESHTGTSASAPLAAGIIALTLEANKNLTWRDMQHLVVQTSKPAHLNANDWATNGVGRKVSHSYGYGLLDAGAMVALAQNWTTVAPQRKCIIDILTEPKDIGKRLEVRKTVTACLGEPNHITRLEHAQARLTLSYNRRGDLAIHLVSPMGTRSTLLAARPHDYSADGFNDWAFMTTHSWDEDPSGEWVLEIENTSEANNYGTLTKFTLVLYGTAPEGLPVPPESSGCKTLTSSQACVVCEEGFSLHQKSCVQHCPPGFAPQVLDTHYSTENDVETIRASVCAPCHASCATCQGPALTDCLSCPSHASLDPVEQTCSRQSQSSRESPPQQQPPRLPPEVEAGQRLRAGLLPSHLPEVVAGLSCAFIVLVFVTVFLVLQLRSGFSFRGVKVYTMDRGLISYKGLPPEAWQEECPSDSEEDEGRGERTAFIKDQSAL
Experiment: furin cleavage Z-score vs untreated control; higher = more cleavage, active = 3.5 or more, inactive = 1 or less, 8 variable residues between constant flanks
Summary of the method: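 Peptides 8 residues long, fused to a cDNA oligonucleotide, were fixed to magnetic beads by the N-terminus and exposed to purified furin. The 0.01 ml reactions contained 50 mM HEPES pH 7.5 with CaCl2 and NaCl at 1:10 enzyme:substrate and ran 7.5, 15 or 30 min. For the cleavage Z-score, log counts of sequenced released DNA were compared with furin-free reactions, lowess-adjusted and scaled by median absolute deviation.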

Row | Sequence | furin cleavage Z-score (7.5 min) | furin cleavage Z-score (15 min) | furin cleavage Z-score (30 min)
1 | B1 | -0.115 (inactive) | 0.32 (inactive) | 0.469 (inactive)
2 | B2 | -0.487 (inactive) | -0.359 (inactive) | 1.4
3 | B3 | -0.73 (inactive) | -0.446 (inactive) | -0.0354 (inactive)
4 | B4 | 12.7 (active) | 13.4 (active) | 9.8 (active)
5 | B5 | 10.3 (active) | 8.88 (active) | 7.53 (active)
6 | B6 | -0.0484 (inactive) | -0.138 (inactive) | -0.221 (inactive)
7 | B7 | 9.42 (active) | 10.5 (active) | 7.95 (active)
8 | B8 | 1.81 | -0.389 (inactive) | -0.812 (inactive)
9 | B9 | 0.791 (inactive) | 0.0846 (inactive) | 0.0471 (inactive)
10 | B10 | -0.42 (inactive) | 0.366 (inactive) | 1.51
11 | B11 | 2.59 | 4.44 (active) | 4.82 (active)
12 | B12 | 9.78 (active) | 10.3 (active) | 8.49 (active)
13 | B13 | 0.659 (inactive) | 0.392 (inactive) | 0.118 (inactive)
14 | B14 | -0.613 (inactive) | 0.268 (inactive) | -1.55 (inactive)
15 | B15 | -0.625 (inactive) | -0.0771 (inactive) | -0.259 (inactive)
16 | B16 | -1.92 (inactive) | -0.697 (inactive) | -1.32 (inactive)
17 | B17 | 6.57 (active) | 6.93 (active) | 8.18 (active)
18 | B18 | 1.05 | -0.0745 (inactive) | -0.661 (inactive)
19 | B19 | 9.29 (active) | 8.34 (active) | 7.42 (active)
20 | B20 | 0.641 (inactive) | -0.584 (inactive) | -0.522 (inactive)
21 | B21 | 6.83 (active) | 9.38 (active) | 6.62 (active)
22 | B22 | 3.48 | 3.42 | 4.16 (active)

Row | Sequence | furin cleavage Z-score (7.5 min) | furin cleavage Z-score (15 min) | furin cleavage Z-score (30 min)
23 | B23 | 1.04 | -1.24 (inactive) | -0.381 (inactive)
24 | B24 | 1.51 | 1.8 | 0.466 (inactive)
25 | B25 | -0.0811 (inactive) | -0.535 (inactive) | -0.778 (inactive)
26 | B26 | -0.634 (inactive) | 0.268 (inactive) | 1.39
27 | B27 | 0.288 (inactive) | 0.367 (inactive) | -0.487 (inactive)
28 | B28 | 0.653 (inactive) | 0.298 (inactive) | 0.115 (inactive)
29 | B29 | 0.758 (inactive) | -0.436 (inactive) | 0.392 (inactive)
30 | B30 | 0.613 (inactive) | 0.727 (inactive) | 2.67
31 | B31 | 5.93 (active) | 10.1 (active) | 8.03 (active)
32 | B32 | -0.658 (inactive) | -0.187 (inactive) | -0.233 (inactive)
33 | B33 | 7.45 (active) | 10.5 (active) | 8.76 (active)
34 | B34 | -0.277 (inactive) | -0.189 (inactive) | 0.204 (inactive)
35 | B35 | -1.67 (inactive) | 0.588 (inactive) | -0.211 (inactive)
36 | B36 | -0.715 (inactive) | -1.26 (inactive) | -0.384 (inactive)
37 | B37 | 10.2 (active) | 9.87 (active) | 8.49 (active)
38 | B38 | 13.3 (active) | 15.6 (active) | 11.4 (active)
39 | B39 | -0.75 (inactive) | 1.1 | 0.0293 (inactive)
40 | B40 | 15.3 (active) | 15.9 (active) | 11.3 (active)
41 | B41 | 0.714 (inactive) | -0.547 (inactive) | 0.046 (inactive)
42 | B42 | 0.837 (inactive) | 0.103 (inactive) | 0.597 (inactive)
43 | B43 | 0.775 (inactive) | -0.645 (inactive) | -0.0395 (inactive)
